# Source: PubChem BioAssay
# Shown are actives, neighbours in structure and some others; about 19% of the full set was active somewhere.
# S-ASM inh = inhibitors of human secretory acid sphingomyelinase; P17405; placental ASM, HMU-PC fluorogenic substrate, 60 min; Potency, µM (doses to about 57.5 µM), inactives show at the highest dose activity change, negative = inhibition, most hits filed as inhibitors; actives 0.006% (n = 340,000); AID 504937; further: potency means the concentration at half of the fitted maximal effect
# Target sequence (P17405 47-631 limits assumed): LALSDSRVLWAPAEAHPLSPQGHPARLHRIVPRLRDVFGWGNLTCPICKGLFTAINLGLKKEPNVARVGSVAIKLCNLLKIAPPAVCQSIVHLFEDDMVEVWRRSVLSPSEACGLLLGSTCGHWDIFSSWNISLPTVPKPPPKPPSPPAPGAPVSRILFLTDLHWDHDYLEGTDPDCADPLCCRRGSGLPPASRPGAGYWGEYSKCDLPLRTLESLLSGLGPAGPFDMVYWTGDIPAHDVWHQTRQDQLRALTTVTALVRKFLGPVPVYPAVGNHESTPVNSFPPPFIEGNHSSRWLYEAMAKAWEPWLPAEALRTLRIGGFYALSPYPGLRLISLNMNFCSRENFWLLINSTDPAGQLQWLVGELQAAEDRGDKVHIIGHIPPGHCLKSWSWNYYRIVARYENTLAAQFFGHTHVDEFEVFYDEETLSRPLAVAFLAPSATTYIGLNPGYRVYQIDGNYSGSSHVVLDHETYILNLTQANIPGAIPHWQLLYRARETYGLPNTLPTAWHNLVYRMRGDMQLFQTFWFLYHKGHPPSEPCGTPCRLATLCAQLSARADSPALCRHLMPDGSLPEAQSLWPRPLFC
#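 qHTS format. ASM enzyme prepared from human placenta hydrolyses the fluorogenic substrate HMU-PC0 (9 uM final) over 60 min at 37 °C after a 10 min compound preincubation.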
# TDP1 cell CPT = growth inhibition of DT40 Tdp1-/-;hTDP1 cells with camptothecin (screen for TDP1 inhibitors); chicken DT40 Tdp1-/-;hTDP1 cells + 20 nM CPT, ATP luminescence, 48 h; Potency, µM (doses to about 46.2 µM), inactives show at the top dose activity change, negative = growth inhibition, most hits filed as inhibitors; actives 12% (n = 420,000); further: potency means the concentration at half of the fitted maximal effect; on the % scale 0 is the no-effect control and ±100 the full control effect; nearly all actives have a fitted effect of over 55% in size
#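 Chicken DT40 Tdp1-/- cells complemented with human TDP1, 400 cells/well, exposed to compounds plus 20 nM camptothecin for at least 48 h at 37 C; viability read as ATP content by CellTiter-Glo luminescence.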
# IL1B secr inh = inhibitors of inflammasome signaling (IL-1 beta secretion). THP-1 LPS/ATP IL-1B secretion, AlphaLISA, 16 h; stronger effect = lower value. activity change, % at 57.5 µM. actives 4.7% (n = 360,000). AID 743279; in the data active means activity change below about -50%; inconclusive means mostly about -30% to -49%; further: on the % scale 0 is the no-effect control and ±100 the full control effect
#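 Secreted IL-1B measured by AlphaLISA bead assay after 16 h compound exposure of THP-1 cells; compounds (final up to 57.5 uM) added 1 h before LPS (250 ng/mL) and ATP (1.25 mM) stimulation; lower signal means less secretion.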
# HepG2 viability = HepG2 cytotoxicity, counter-screen for TGF-b inhibitors; HepG2 CAGA-GFP viability, ATP luminescence, 18 h; Potency, µM (top dose mostly 46.1 µM), for inactives: top-dose activity change, negative = cytotoxicity, usual class: cytotoxic; actives 0.76% (n = 410,000); AID 588856; further: potency means the concentration at half of the fitted maximal effect
#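 HepG2 CAGA-GFP cells (1000/well, DMEM with 1% FBS) received compound, then TGF-beta at 500 pg/mL final, and were incubated 18 hours at 37 degrees C. Viability was read by CellTiter-Glo luminescence. Media-only wells were set as complete cell-killing and DMSO as no toxicity.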
# DT40 TDP1 no CPT = qHTS for Inhibitors of human tyrosyl-DNA phosphodiesterase 1 (TDP1): qHTS in cells in absence of CPT. DT40 Tdp1-/- hTDP1 cells, no CPT, ATP luminescence, 48 h. Potency, µM (doses to about 46.2 µM), for inactives: top-dose activity change, negative = growth inhibition, most hits filed as inhibitors. actives 15% (n = 420,000). AID 686978, 2013; further: potency means the concentration at half of the fitted maximal effect; on the % scale 0 is the no-effect control and ±100 the full control effect; nearly all actives have a fitted effect of over 55% in size
#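 Compound effects on proliferation are scored in DT40 Tdp1-/-;hTDP1 cells in the absence of CPT. ATP levels (CellTiter-Glo luminescence) are recorded after a ≥48 hr, 37 °C incubation.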
# TGFb SMAD3 inh = inhibitors of TGF-b signaling | HepG2 CAGA-GFP TGF-b/SMAD3 reporter, GFP fluorescence, 18 h; TGF-beta stimulated, 500 pg/mL final | actives 1.2% (n = 410,000) | Potency, µM (highest dose often 46.1 µM), inactives show at the highest dose activity, negative = inhibition, hits mostly inhibitors; further: potency means the concentration at half of the fitted maximal effect; on the % scale 0 is the no-effect control and ±100 the full control effect; nearly all actives have a fitted effect of over 65% in size
#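 HEPG2 CAGA-GFP reporter cells (1000/well, DMEM with 1% FBS) received compounds, then recombinant TGF-beta at 500 pg/mL final for 18 hours at 37 degrees C. Per-cell GFP summed per well was normalised to unstimulated and stimulated DMSO controls before curve fitting.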
# * = called active by the depositor; ? = inconclusive; / = not tested or not shown; [ ] = remark or other dose. Unless noted, the call rests on the fitted dose curve; in most records, active means well fitted curve in the direction sought with a large enough effect; inconclusive means small, poorly fitted or top-dose-only effect, or another doubt; inactive means no such curve, though single readings can be large; an effect the other way counts as inactive or inconclusive.
SMILES,S-ASM inh,TDP1 cell CPT,IL1B secr inh,HepG2 viability,DT40 TDP1 no CPT,TGFb SMAD3 inh
O=C(c1ccncc1)N1CCC2(CC1)CCN(c1ccncc1)CC2,/,16%,/,/,-13%,/
COc1cccc(CNC(=O)c2ccc(CSc3nc4ccncc4n3Cc3cccc(C)c3)cc2)c1,/,21µM*,/,-19%,16µM*,-52%
Nc1nnc(SCC(=O)NNC(=O)c2ccc([N+](=O)[O-])cc2)s1,-2%,0%,-2,10%,-22%,8%
COC(C[C@H]1O[C@@H]1C(=O)COCc1ccccc1)OC,2%,4.1µM*,25,-28%,4.6µM*,-18%
Cc1ccc(Nc2nc(-c3ccc(S(=O)(=O)N4CCOCC4)cc3)cs2)cc1,27%,?,-23,-17%,?,-12%
CC1CCC(C(=O)c2c(O)c3ccccc3oc2=O)CC1 (stereo unspecified),-7%,18µM*,-94*,-45%,18µM*,-17%
c1ccc2c(c1)[nH]c1c(NCC3CCCO3)ncnc12 (stereo unspecified),1%,?,11,-23%,15µM*,?
CCN(Cc1ccccc1)S(=O)(=O)c1ccc(C(=O)N(CCCN(C)C)c2nc3c(F)cccc3s2)cc1,-7%,?,-77*,-24%,?,-27%
CC(=O)c1ccc(NC(=S)Nc2cccc(Cl)c2C)cc1,0%,-7%,0,13%,-30%,-2%
COc1cc(/C=N/NC(=S)NCCc2ccccc2)cc(OC)c1OC,-28%,26µM*,38,-4%,16µM*,?
COc1ccc(-c2cc3ccccc3n2CC(O)CN2CCCCC2)cc1 (stereo unspecified),4%,-24%,-27,-40%,-18%,-5%
CC(C)C[C@H]1CN([C@@H](Cc2ccc(O)cc2)CN2CCC[C@H]2CN2C(=O)C(=O)NC[C@@H]2Cc2ccccc2)C(=O)C(=O)N1CC1CCCCCC1,/,?,-82*,/,?,/
CC1CN(C(=O)c2cc(S(=O)(=O)N3CCN(c4ccccc4)CC3)ccc2Cl)CC(C)O1 (stereo unspecified),0%,3.7µM*,5,-13%,2.1µM*,-25%
CCS(=O)(=O)N1CCC2(CC1)OCCN2S(=O)(=O)c1ccc(OC)cc1,2%,-20%,16,-31%,0%,-6%
Cc1ccc(C2(C)NC(=O)N(CC(=O)N3CCN(S(=O)(=O)c4cccs4)CC3)C2=O)cc1 (stereo unspecified),5%,-16%,14,-14%,-26%,4%
CCOC(=O)c1c(Nc2cccc(O)c2)nnc(-c2ccccc2)c1-c1ccccc1,/,?,/,-105%,23µM*,?
CC1CN(C(=O)c2cc(S(=O)(=O)N(C)c3ccc(F)cc3)ccc2Cl)CC(C)O1 (stereo unspecified),-2%,2.3µM*,2,-16%,1µM*,-24%
Cc1cc(C)n(CCC(=O)N2CCN(S(=O)(=O)c3ccccc3)CC2)n1,-2%,6%,-8,-22%,-7%,-20%
CCN(CCCNC(=O)C1CCN(S(=O)(=O)N2CCOCC2)CC1)c1cccc(C)c1,1%,?,-13,1%,16µM*,9%
CC(=O)c1cccc(-c2ccnc3c2CC(C(=O)Nc2ccc(F)c(Cl)c2)O3)c1 (stereo unspecified),/,18µM*,-25,3%,21µM*,?
Cc1cc(NC(=O)CSc2nc3ccccc3c(=O)n2C2CCCC2)no1,-15%,1µM*,28,1%,0.92µM*,-25%
CCCC(C)C(=O)Nc1nc(C)c(-c2csc(Nc3cc(Cl)ccc3C)n2)s1 (stereo unspecified),-3%,?,44,-17%,?,-32%
O=C(Nc1ccncc1)C1CCN(S(=O)(=O)c2ccc(Cl)c(C(F)(F)F)c2)CC1,-4%,16µM*,?,-22%,15µM*,-28%
CCOC(=O)C1=C(C)NC(SC)=C(C#N)C1CC(C)C (stereo unspecified),14%,3.7µM*,?,16%,3.7µM*,?
CCCc1cc2c(=O)c(-c3ccc4c(c3)OCCO4)c(C)oc2cc1OS(C)(=O)=O,-3%,18µM*,-11,-14%,23µM*,-20%
SMILES,S-ASM inh,TDP1 cell CPT,IL1B secr inh,HepG2 viability,DT40 TDP1 no CPT,TGFb SMAD3 inh
O=C(NCc1ccc(Cl)cc1)c1ccccc1CCc1ccccc1,7%,-12%,-18,3%,-30%,0%
Cc1ccc(SC(=O)c2c(C)noc2-c2cc(C)on2)cc1,-1%,18µM*,-65*,-61%,9.2µM*,18µM*
COc1ccccc1-c1ccnc(-n2ncc(C(=O)N3CCN(C(C)C)CC3)c2-c2ccco2)n1,/,8%[9.04 µM],/,/,-10%,/
NC(=O)c1cccc2ccccc12,-1%,-20%,-7,-5%,4%,-14%
Cc1ccc(/C=C/c2onc(C)c2S(=O)(=O)N2CCC(C(=O)N3CC(C)Oc4ccccc43)CC2)cc1 (stereo unspecified),/,18µM*,/,-5%,12µM*,-18%
O=C(NCc1ccccc1OC(F)(F)F)C1CCC(=O)N(CCCN2CCOCC2)C1 (stereo unspecified),/,9%,2,-18%,-1%,0%
COCCNc1nnc(SCC(=O)Nc2nnc(-c3ccccc3)o2)s1,-1%,-2%,10,-1%,12%,-18%
CC1CCCN(C(=O)c2ccc(CSc3nc4ccncc4n3Cc3ccccc3)cc2)C1 (stereo unspecified),/,16µM*,/,-23%,23µM*,?
CC(Oc1ccc(Cl)cc1Cl)c1ccnc2nc(N3CCOCC3)nn12 (stereo unspecified),19%,?,-52*,-6%,18µM*,-13%
COc1cccc(N2CCN(C(=O)CN3C(=O)NC(C)(c4ccc5ccccc5c4)C3=O)CC2)c1 (stereo unspecified),3%,13µM*,-14,-1%,16µM*,-29%
Clc1cccc2sc(N3CCN(c4ccccc4)CC3)nc12,2%,23µM*,37,-32%,21µM*,-15%
COc1ccc(C(=O)NCc2nnc(SC)n2-c2ccccc2C)c(OC)c1OC,/,6%[9.04 µM],/,/,-17%,/
